Reference: PubChem BioAssay AID720517 (National Center for Advancing Translational Sciences (NCATS), 2013)
Records with an inconclusive call do not appear. Values without a mark were called inactive. Active and inactive are the calls of the source. The call rests on the fitted dose curve; in most records, active means well fitted activation curve with a large enough effect; inconclusive means small, poorly fitted or top-dose-only effect; inactive means flat fitted curve, though single readings scatter.

Assay: qHTS for Inhibitors of Cell Surface uPA Generation: FP59 Counterscreen for Cherry-picked Compounds; on activity (protection from FP59): 0% is about no effect
Conditions: FP59 anthrax toxin cytotoxicity counterscreen, cells; series mostly up to 115 µM; activity (protection from FP59): at the top concentration
Potency means the concentration at half of the fitted maximal effect.

For `CS/C(=C\[N+](=O)[O-])Nc1ccccc1`, which “activity (protection from FP59)” value is on record?
Its value is -1.4%.

For `CCOc1ccc(N(CC(=O)Nc2ccc(CC)cc2)S(=O)(=O)c2c(C)[nH]c(=O)[nH]c2=O)cc1`, which “activity (protection from FP59)” value is on record?
Its value is -1.42%.

For `CC(C)C1Oc2ccccc2N(CC(=O)NC2CCCCC2)C1=O` (centres undefined), which Potency is on record?
The Potency was 58.5 µM (active).

For `CSc1ccccc1OCc1cc(C(=O)NCCCn2nc(C)cc2C)no1`, which “activity (protection from FP59)” value is on record?
The value was -1.14%.

For `CC1C2=C(CC(C)(C)CC2=O)NC2=C1C(=O)CC(C)(C)C2`, which “activity (protection from FP59)” value is on record?
Its value is -1.24%.

For `COCCOc1ccc(C(F)(F)F)cc1NC(=O)COC(=O)Cc1c[nH]c2ccccc12`, which “activity (protection from FP59)” value is on record?
The value was -1.38%.

Which “activity (protection from FP59)” value does the source give for `CN(C)S(=O)(=O)c1ccc(NC(=O)COC(=O)CC2CC3CCC2C3)cc1` (centres undefined) here?
Its value is -1.38%.

With `Cc1ccccc1NC(=O)N1CCN(c2ncccn2)CC1` as the compound, how does the “activity (protection from FP59)” value read?
Its value is -1.2%.

With `O=C(O)C(Nc1nc(C(F)(F)F)nc2ccccc12)c1ccccc1` (centres undefined) as the compound, how does the “activity (protection from FP59)” value read?
The value was -1.46%.

With `Cc1cc(C)n(-c2cc(C(=O)O)cc(C(=O)O)c2)n1` as the compound, how does the “activity (protection from FP59)” value read?
The value was -1.29%.

Which “activity (protection from FP59)” value does the source give for `COc1ccc(NC(=O)CC(C)CC(=O)NCc2ccccc2)c(OC)c1` (centres undefined) here?
The value was -1.24%.

With `CN(C)c1cccc(C(=O)N(C)C2CCCN(Cc3ccccc3F)C2)c1` (centres undefined) as the compound, how does the Potency read?
Its Potency is 52.1 µM (active).

Which “activity (protection from FP59)” value does the source give for `Brc1ccsc1/C=N/Nc1ccccc1` here?
Its value is 0.415%.

With `CC(Sc1nnc2ccccn12)C(=O)NCc1ccc2c(c1)OCO2` (centres undefined) as the compound, how does the “activity (protection from FP59)” value read?
The value was -1.47%.

With `Cc1nc2ccccc2c2oc(C(=O)Nc3ccc4c(c3)OCCO4)cc12` as the compound, how does the “activity (protection from FP59)” value read?
Its value is -1.53%.

Which “activity (protection from FP59)” value does the source give for `CCOc1cc(N2CCOCC2)c(OCC)cc1NC(=O)c1[nH]c(C)c(C(C)=O)c1C` here?
Its value is -1.34%.

With `Cc1c(C(=O)N2CCN(S(=O)(=O)c3cccs3)CC2)oc2ccc(F)cc12` as the compound, how does the “activity (protection from FP59)” value read?
Its value is -1.4%.

For `CCCN1CCN(C2CCCCC2NS(=O)(=O)c2ccc(Cl)cc2)CC1` (centres undefined), which “activity (protection from FP59)” value is on record?
Its value is -1.5%.

With `Cn1cnc([N+](=O)[O-])c1Sc1ccc(Br)cc1` as the compound, how does the “activity (protection from FP59)” value read?
The value was -1.41%.

Which “activity (protection from FP59)” value does the source give for `CC(C)(C)OC(=O)NCCCCCNC(=O)c1[nH]cnc1C(=O)Nc1ccc(Cl)cc1` here?
The value was -1.08%.

For `Cc1noc(C)c1COc1ccc(C(=O)O)cc1`, which “activity (protection from FP59)” value is on record?
The value was -1.37%.

Which “activity (protection from FP59)” value does the source give for `Cc1cccc(N2CCN(Cc3ccc(Br)o3)CC2)c1C` here?
The value was -1.14%.

For `COc1ccc([C@@H]2[C@@H]3C(=O)N(C(C)(C)C)C(=O)[C@@H]3[C@]3(C)C(=O)N(c4cccc(Cl)c4)C(=O)N23)cc1`, which “activity (protection from FP59)” value is on record?
The value was -0.614%.

For `CCOCc1nnc(NC(=O)C2CCN(C(=O)C3CC(=O)N(c4ccc(C)cc4)C3)CC2)s1` (centres undefined), which “activity (protection from FP59)” value is on record?
Its value is -1.45%.

For `Cc1ccc(NC(=O)C(C)S)cc1` (centres undefined), which “activity (protection from FP59)” value is on record?
The value was 1.44%.

Which “activity (protection from FP59)” value does the source give for `Cc1ccc(N2C(=O)CC(N3CCN/C3=C3\CC/C(=C\c4ccccc4)C3=O)C2=O)cc1` (centres undefined) here?
The value was -1.33%.

With `CC1(C)CC(=O)C([N+](=O)[O-])=C(NCCCC(=O)O)C1` as the compound, how does the “activity (protection from FP59)” value read?
Its value is -0.402%.

Which “activity (protection from FP59)” value does the source give for `CCOC(=O)C1CCN(S(=O)(=O)c2c[nH]c(=O)[nH]c2=O)CC1` here?
The value was -0.73%.

Which “activity (protection from FP59)” value does the source give for `O=C(COC(=O)C1CC2C=CC1C2)NCc1ccccc1Cl` (centres undefined) here?
Its value is -1.11%.

Which “activity (protection from FP59)” value does the source give for `Cc1ccc2oc(C(=O)N(Cc3ccc(N(C)C)cc3)C3CCS(=O)(=O)C3)c(C)c2c1` (centres undefined) here?
Its value is 3.1%.

Which “activity (protection from FP59)” value does the source give for `O=C(CSc1ccc(Cl)cc1)Nc1ccc(C2SCCS2)cc1` here?
The value was -1%.

Which “activity (protection from FP59)” value does the source give for `C/C=C/C(=O)Nc1cccc(C2=NOC3(C2)C[C@@H](C(N)=O)N(C(=O)c2cc([N+](=O)[O-])cc([N+](=O)[O-])c2C)C3)c1` (some centres undefined) here?
Its value is -1.09%.

For `COc1ccc(CNC(=O)C2(CC3CC(c4ccccc4)=NO3)CCNCC2)cc1` (centres undefined), which “activity (protection from FP59)” value is on record?
The value was -1.45%.

Which “activity (protection from FP59)” value does the source give for `Cc1nn(CC(=O)OCC(=O)NC(C)c2ccccc2)c(C)c1[N+](=O)[O-]` (centres undefined) here?
Its value is 0.0139%.

For `Cc1ccc(OCc2cc(C(=O)N(C)Cc3cc(C4CC4)n[nH]3)no2)cc1C`, which “activity (protection from FP59)” value is on record?
The value was -0.124%.

For `COCCNC(=S)N(CCc1c(C)[nH]c2ccccc12)Cc1ccco1`, which “activity (protection from FP59)” value is on record?
The value was -1.09%.

For `O=C1OCC/C1=C\c1ccc(O)cc1`, which “activity (protection from FP59)” value is on record?
The value was -1.59%.

For `COc1ccccc1CNC(=O)CCn1c(=O)oc2ccccc21`, which “activity (protection from FP59)” value is on record?
The value was -1.54%.

Which “activity (protection from FP59)” value does the source give for `Cc1cccc(NC(=O)C2CCCN(S(=O)(=O)c3ccc4[nH]c(=O)ccc4c3)C2)c1` (centres undefined) here?
The value was -1.46%.
